Screen size: about 310,000 compounds; about 14,000 (4.5%) showed an effect of 50% or more. The effect is printed as a negative number. Many of the other results were omitted from the sample, so strong results are more common in it than they were. *1 amine or outer side, *2 acyl side, *3 side chain or, on linkers, in order; H or OH if unused. Where a SMILES comes first, the peptide text is derived from it. Bridges are numbered along the chain shown (N, C = ends). [ ]: non-standard residue; d: D form. ξ: configuration not given here. hSer(Ph(2-I,4-NO2,6-CO)) = O=C([C@H](CCOc1c(I)cc([N+](=O)[O-])cc1C(=O)[*:3])N[*:1])[*:2]; ξD = NC(CC(=O)O)C(=O)O
Each molecule was assayed against human ether-à-go-go-related gene (hERG) potassium channel (human, UniProt Q12809) (assay: primary screen, population patch clamp on CHO cells stably expressing hERG; higher = less effect of the substance).
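Also: peak tail current of the secondary pulse compared with the same well before compound.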

Chain of human ether-à-go-go-related gene (hERG) potassium channel (Q12809 whole entry, looked up): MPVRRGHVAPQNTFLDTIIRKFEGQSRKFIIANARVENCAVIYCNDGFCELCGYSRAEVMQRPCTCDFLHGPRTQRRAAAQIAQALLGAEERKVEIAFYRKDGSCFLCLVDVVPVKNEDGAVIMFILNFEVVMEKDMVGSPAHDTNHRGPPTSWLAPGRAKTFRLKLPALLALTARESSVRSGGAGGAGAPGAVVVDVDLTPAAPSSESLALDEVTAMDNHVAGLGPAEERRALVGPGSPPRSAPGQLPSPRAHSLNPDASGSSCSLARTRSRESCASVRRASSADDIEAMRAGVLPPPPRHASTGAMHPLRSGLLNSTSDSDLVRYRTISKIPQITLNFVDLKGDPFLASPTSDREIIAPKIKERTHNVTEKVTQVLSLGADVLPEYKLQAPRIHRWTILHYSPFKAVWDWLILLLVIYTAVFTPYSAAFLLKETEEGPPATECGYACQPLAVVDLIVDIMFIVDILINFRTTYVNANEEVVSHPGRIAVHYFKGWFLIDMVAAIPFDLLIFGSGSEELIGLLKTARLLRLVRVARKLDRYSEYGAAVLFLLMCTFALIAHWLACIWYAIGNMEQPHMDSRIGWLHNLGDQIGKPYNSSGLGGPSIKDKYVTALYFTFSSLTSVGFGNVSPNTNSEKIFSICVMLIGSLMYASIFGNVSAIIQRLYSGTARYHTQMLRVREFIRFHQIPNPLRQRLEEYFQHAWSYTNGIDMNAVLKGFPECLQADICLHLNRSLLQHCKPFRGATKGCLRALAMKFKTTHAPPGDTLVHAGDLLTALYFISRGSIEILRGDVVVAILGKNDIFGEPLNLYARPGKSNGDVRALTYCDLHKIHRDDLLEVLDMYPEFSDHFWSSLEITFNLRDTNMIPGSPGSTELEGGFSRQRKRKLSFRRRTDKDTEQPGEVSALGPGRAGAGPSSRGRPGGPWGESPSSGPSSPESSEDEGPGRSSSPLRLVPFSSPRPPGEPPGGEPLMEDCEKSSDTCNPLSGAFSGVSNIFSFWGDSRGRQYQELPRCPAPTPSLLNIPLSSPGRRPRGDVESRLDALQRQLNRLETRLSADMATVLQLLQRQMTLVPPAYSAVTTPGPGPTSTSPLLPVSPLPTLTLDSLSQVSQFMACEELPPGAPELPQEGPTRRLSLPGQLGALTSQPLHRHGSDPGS

SMILES	hERG current change (%, negative = inhibition) at 10uM [%]
CCNc1nc(NCC)nc(OCC(=O)O)n1	7.6
Cc1ccccc1C(=O)Nc1cccc(C(=O)N/N=C/c2cc(Cl)cc([N+](=O)[O-])c2O)c1	7.34
O=C(NCCN1CCCCC1)/C(=N\O)c1ccccc1	5.35
Cc1ccc(-n2ncc3c(NCc4ccccn4)ncnc32)c(C)c1	-7.46
Cl.NCCOc1ccccc1-c1ccccc1	-11.1
COc1ccccc1C(=O)NCCCNc1ccc([N+](=O)[O-])cc1	-19.2
O=C(C1=C[C@H](c2ccc(C(F)(F)F)cc2)C[C@H](OCc2ccc(CO)cc2)O1)N1CCN(Cc2ccc3c(c2)OCO3)CC1	-19.5
O=C1S/C(=C\c2ccccn2)C(=O)N1Cc1ccccc1F	9.45
Cc1cc(C(C)(C)C)c(OC(=O)[C@@H]2OC(c3ccccc3)=C[C@H]2c2ccccc2)c(C(C)(C)C)c1	7.58
[Br-].c1ccc(Cn2c(-c3ccccc3)c[n+]3c2SCCC3)cc1	-70.9
COc1ccc(C2=CC(=O)C[C@H](c3ccc(F)cc3)C2)cc1F	-16.5
Cc1nn(Cc2ccc(Cl)cc2)c(C)c1NC(=O)CCCn1nc([N+](=O)[O-])c(Cl)c1C	-64
CCC(C)c1ccc(S(=O)(=O)N2CCN(c3ccccn3)CC2)cc1 (stereo not shown)	24.6
CC(C)(C)n1nc2c(c1NC(=O)c1ccc(F)c(F)c1)CS(=O)(=O)C2	3.79
COc1ccc(NC(=S)NCc2cccnc2)cc1OC	5.8
COc1cccc(CN2CCN(Cc3ccon3)CC2CCO)c1 (stereo not shown)	0.227
CN(C)C(=O)NC(O)C(Cl)Cl (stereo not shown)	-2
CCOC(=O)c1cc(-c2ccccc2)sc1NC(=O)CC	1.19
COc1ccc(C(=O)Nc2ccc(NC(=O)C(C)C)nc2)cc1	18.9
CC(=O)c1cccc(OCC(=O)N2CCN(CC(=O)Nc3cccc(F)c3)CC2)c1	-42.2
CCOC(=O)c1c(NC(C)=O)sc2c(OCC(O)CN(CC)CC)c(Br)ccc12 (stereo not shown)	-51.3
CS(=O)(=O)Oc1ccc(/C=C2\C(=N)N3N=C(CC(=O)N4CCOCC4)SC3=NC2=O)cc1Cl	-2.27

SMILES	hERG current change (%, negative = inhibition) at 10uM [%]
CCN1CC(CN(C)Cc2nc(-c3ccc(C(F)(F)F)cc3)no2)CC1=O (stereo not shown)	-28.9
CCc1ccc(NC(=O)Nn2cnnc2)cc1	23.7
CCOCC(=O)N1CCN(c2ccc([N+](=O)[O-])cc2)CC1	-71.8
OCCC1CN(Cc2nc(-c3ccc(F)cc3)cs2)CCN1CCc1ccccc1 (stereo not shown)	-80.6
CCOC(=O)C1(CCc2ccccc2)CCN(C2CCSCC2)CC1	-76.3
COc1ccc(OCC(=O)N2CCC3(CC2)CC(=O)c2ccccc2O3)cc1	-88.9
CN1CCN(NC(=O)/C=C/c2cccc(Cl)c2)CC1	-6.09
c1ccc(CCCCNCC2COc3ccccc3O2)cc1 (stereo not shown)	-28.5
C=CCN1C(=Nc2cccnc2)SCC1(O)c1ccc(C)cc1 (stereo not shown)	4.64
NC(=O)C(CC(=O)O)NC(=O)[C@@H]1CCOc2c(I)cc([N+](=O)[O-])cc2C(=O)N[C@@H](CCC(=O)O)C(=O)N[C@@H](CO)C(=O)N1 (stereo partly shown) (ES[hSer(Ph(2-I,4-NO2,6-CO))][ξD]-NH2; lactam N-3)	-5.73
CCOC(=O)c1cnc(SC)nc1Oc1cccc(NS(=O)(=O)c2ccc(F)cc2)c1	-71.2
O=c1c(Br)c(N2CCCCC2)cnn1-c1ccccc1	-16.5
CN(CC(=O)Nc1c(Cl)cccc1Cl)C(=O)c1ccc(-n2cncn2)c([N+](=O)[O-])c1	5.71
O=c1cc(CO)oc(C(Nc2ccccn2)c2ccc(F)cc2)c1O (stereo not shown)	9.87
CCN(c1ccccc1)S(=O)(=O)c1ccc(C(=O)NCCc2ccc(S(N)(=O)=O)cc2)cc1	5.49
O=C(CN1CCOCC1)Nc1ccccc1	13.8
CN(Cc1ccc2ccccc2c1)C(=O)c1ccc(C(F)(F)F)cc1	26.1
CC(Oc1ccc(Cl)cc1Cl)C(=O)NCCCn1ccnc1 (stereo not shown)	-28
CCCCCNC(=O)c1ccc2c(c1)ncn2-c1ccc(OC)cc1	-64
Cc1ccccc1CC1(CO)CCCN(C(=O)c2cccc(Cl)c2)C1 (stereo not shown)	1.01
COc1ccc(-n2nc(C(=O)NCC(=O)N(C)Cc3ccccc3)c3ccccc3c2=O)cc1	-8.21
CCOC(=O)Nc1ccc2c(c1)nc(CN1CCCCC1)n2C	-7.84

SMILES	hERG current change (%, negative = inhibition) at 10uM [%]
COc1ccc(N2CC(C(=O)Nc3nc4ccc(OC)cc4s3)CC2=O)cc1 (stereo not shown)	-58.8
Cc1ccc(-c2nnc(N3CCN(CCO)CC3)c3ccccc23)cc1	-58.4
COc1cccc(CN2CCN(Cc3cccc(Oc4ccccc4)c3)CC2)c1OC.O=C(O)C(=O)O	-21.7
O=C(NCc1ccco1)/C(=C/C=C/c1ccccc1)NC(=O)c1ccco1	-36.4
COc1cc(CCC(=O)OCc2ccccc2C#N)cc(OC)c1OC	7.42
COc1ccccc1CN(C)C(=O)c1cc(C)nc2ccccc12	-65.1
Cc1ccc(C(=O)N/N=C2\SCC(=O)N2c2cc(C)ccc2C)cc1	8.16
O=[N+]([O-])c1cccc(-c2c[n+]3c(n2-c2ccccc2)SCC3)c1.[Br-]	-42.3
CN(CC(=O)Nc1ccc(F)c(F)c1F)C(=O)c1ccc(=O)[nH]c1	0.382
CC1(C)Cc2c(c(N3CCCC3)nc3sc4c(N5CCNCC5)ncnc4c23)CO1	-35.2
O=C(NCCc1ccccc1)/C(=N\O)c1ccccc1	7.7
O=S(=O)(c1ccc(OCC(O)CN2CCN(c3ccccc3O)CC2)cc1)N1CCOCC1 (stereo not shown)	-6.91
CC(CCc1ccccc1)NC(=O)c1cccc([N+](=O)[O-])c1 (stereo not shown)	-8.01
CSc1nc(NCC(C)C)c2c3c(sc2n1)CN(C)CC3	-44.2
COC(=O)C1=C(c2ccccc2OCc2ccccc2)C[C@@H]2CC[C@H]1N2C(=O)NCc1ccc(C(F)(F)F)cc1	-4.61
CN(Cc1cn(-c2ccccc2)nc1-c1ccc2c(c1)OCO2)Cc1nccn1C	-16.1
CCOc1cc(/C=C/c2ccc3cccc([N+](=O)[O-])c3n2)ccc1OCC(=O)N(C)C	-33.4
CCCCCC(=O)N1CCN(S(=O)(=O)c2ccc3c(c2)OCCCO3)CC1	-18.7
O=C(O)C1CC=CCC1C(=O)NC12CC3CC(CC(C3)C1)C2 (stereo not shown)	3.51
O=C(NC(=S)NCC1CCCO1)c1cccc([N+](=O)[O-])c1 (stereo not shown)	2.05
c1ccc2c(c1)ncn2-c1ccc(-c2ccnc3ncnn23)cc1	-68
CC(=O)c1cccc(NC(=S)N2CCCC2)c1	9.57

SMILES	hERG current change (%, negative = inhibition) at 10uM [%]
COc1cccc(NC(=O)c2ccc3c(c2)CCN3S(C)(=O)=O)c1	3.4
CCOC(=O)c1c(NC(=O)CSc2nnnn2-c2ccccc2)sc2c1CCC(C)C2 (stereo not shown)	-5.66
CCCCCCCCN1C(=O)N(C)C(N(O)C(=O)NC)C1(C)C (stereo not shown)	8.37
CN(C(=O)c1ccc(NC(=O)Cc2ccc(NC(=O)C3CCN(C(=O)C4CCCC4)CC3)cc2)cc1)C1CC1	22.8
Cc1ccc(NC(=O)CCNS(=O)(=O)c2ccccc2)c(C(=O)c2ccccc2)c1	-20.4
O=C(C[n+]1cccc(C(=O)Nc2ccccc2)c1)c1ccc([N+](=O)[O-])cc1.[Br-]	-73.1
Cc1ccc2c(c1)C1CN(C)CCC1N2S(=O)(=O)c1ccccc1 (stereo not shown)	-32.4
CCN1C(=O)/C(=C2/Sc3ccc(OC)cc3N2C)SC1=Nc1cccc(O)c1	15.6
COc1cccc(CC2(CO)CCCN(Cc3cn[nH]c3-c3ccccc3)C2)c1 (stereo not shown)	-49.9
O=C(O)c1ccc(-n2nnnc2SCc2ccccc2)cc1	8.05
COc1ccc(CN2CCCC(C(=O)c3cccc(Cl)c3)C2)cc1 (stereo not shown)	-57.4
FC(F)Oc1ccc(-c2c[n+]3c(n2-c2ccccc2)CCCCC3)cc1	-70.3
N#CC[C@H](Cc1ccccc1)N1CCN(Cc2ccccc2)CCC1=O	-24
COc1cccc(CC(=O)N2CCCC(CO)(Cc3ccc(F)cc3F)C2)c1 (stereo not shown)	-0.432
OCC(O)CSc1nc(-c2ccccc2)nc2c1CCC2 (stereo not shown)	2.22
COc1cccc(NC(=S)C(C#N)=C2N(C)c3ccccc3N2C)c1	4.88
COC(=O)C1CC(O)CN1C(=O)c1ccco1 (stereo not shown)	10.6
O=C(O)c1ccc(/C=N/NC(=O)C2CC2(c2ccccc2)c2ccccc2)cc1 (stereo not shown)	17.9
O=S(=O)(NNC(=S)NCC1CCCO1)c1cc(Cl)ccc1Cl (stereo not shown)	9.42
Cn1c(C(=O)N2CCN(c3nc4ccccc4s3)CC2)cc2sccc21	-8.35
COc1cc(/C=C/c2ccc3cccc(OC)c3n2)c(O)c([N+](=O)[O-])c1	9.97
CCc1ccc(Nc2n[n+](-c3ccccc3)c(-c3cc(OC)c(OC)cc3Br)s2)cc1.[Cl-]	-55
